The supplement of paper PMC6411743
± gives the standard deviation of the averaged measurements. For part of these data: Targets with the largest changes are over-represented here; the source holds about 5,400 in all. For part of these data: The full data set covers some 6,500 targets. This sample favours those with the largest changes.

Key:
[1] = compound: Nc1ncnc2c1ncn2[C@@H]1O[C@H](COP(=O)(O)OP(=O)(O)OP(=O)(O)O)[C@@H](O)[C@H]1O [adenosine triphosphate]; test: NP40-soluble protein abundance relative to vehicle (solubility fold change) (ratio); higher = more soluble protein in presence of ATP
Method in brief: (§1)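 Each value is a fold change relative to the detergent-processed vehicle, calculated per replicate from vsn-normalised intensities. Jurkat crude lysate received eight concentrations (0.1 to 10 mM) for 10 min at room temperature and 3 min at 37 °C, then was solubilised in 0.8% NP40 with benzonase (60 min, 4 °C). The ultracentrifuged supernatant was TMT-labelled and run by LC-MS/MS in three independent experiments.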

[2] = compound: Nc1nc2c(ncn2[C@@H]2O[C@H](COP(=O)(O)OP(=O)(O)OP(=O)(O)O)[C@@H](O)[C@H]2O)c(=O)[nH]1 [guanosine triphosphate]; test: NP40-soluble protein abundance relative to vehicle (solubility fold change) (ratio); higher = more soluble protein in presence of GTP
Method in brief: as §1

Sequence of UniProt P10242 (P10242 whole entry, one chain of several): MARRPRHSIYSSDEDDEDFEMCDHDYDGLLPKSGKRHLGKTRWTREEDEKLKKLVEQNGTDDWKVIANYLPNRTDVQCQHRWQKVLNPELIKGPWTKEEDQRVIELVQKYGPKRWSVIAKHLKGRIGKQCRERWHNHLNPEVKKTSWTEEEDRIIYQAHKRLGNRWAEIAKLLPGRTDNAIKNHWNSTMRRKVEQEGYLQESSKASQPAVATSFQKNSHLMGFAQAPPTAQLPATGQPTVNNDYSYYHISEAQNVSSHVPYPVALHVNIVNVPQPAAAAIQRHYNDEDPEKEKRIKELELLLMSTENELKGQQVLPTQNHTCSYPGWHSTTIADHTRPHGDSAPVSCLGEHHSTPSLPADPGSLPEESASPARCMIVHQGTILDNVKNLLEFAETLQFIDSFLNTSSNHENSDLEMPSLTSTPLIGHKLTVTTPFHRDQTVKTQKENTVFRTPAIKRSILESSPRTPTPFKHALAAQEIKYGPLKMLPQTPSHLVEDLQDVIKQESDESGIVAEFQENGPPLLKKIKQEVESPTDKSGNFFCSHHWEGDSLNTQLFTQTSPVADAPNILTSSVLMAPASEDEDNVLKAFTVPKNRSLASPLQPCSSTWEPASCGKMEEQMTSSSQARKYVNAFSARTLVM
Sequence of UniProt O43795 (O43795 whole entry, one chain of several): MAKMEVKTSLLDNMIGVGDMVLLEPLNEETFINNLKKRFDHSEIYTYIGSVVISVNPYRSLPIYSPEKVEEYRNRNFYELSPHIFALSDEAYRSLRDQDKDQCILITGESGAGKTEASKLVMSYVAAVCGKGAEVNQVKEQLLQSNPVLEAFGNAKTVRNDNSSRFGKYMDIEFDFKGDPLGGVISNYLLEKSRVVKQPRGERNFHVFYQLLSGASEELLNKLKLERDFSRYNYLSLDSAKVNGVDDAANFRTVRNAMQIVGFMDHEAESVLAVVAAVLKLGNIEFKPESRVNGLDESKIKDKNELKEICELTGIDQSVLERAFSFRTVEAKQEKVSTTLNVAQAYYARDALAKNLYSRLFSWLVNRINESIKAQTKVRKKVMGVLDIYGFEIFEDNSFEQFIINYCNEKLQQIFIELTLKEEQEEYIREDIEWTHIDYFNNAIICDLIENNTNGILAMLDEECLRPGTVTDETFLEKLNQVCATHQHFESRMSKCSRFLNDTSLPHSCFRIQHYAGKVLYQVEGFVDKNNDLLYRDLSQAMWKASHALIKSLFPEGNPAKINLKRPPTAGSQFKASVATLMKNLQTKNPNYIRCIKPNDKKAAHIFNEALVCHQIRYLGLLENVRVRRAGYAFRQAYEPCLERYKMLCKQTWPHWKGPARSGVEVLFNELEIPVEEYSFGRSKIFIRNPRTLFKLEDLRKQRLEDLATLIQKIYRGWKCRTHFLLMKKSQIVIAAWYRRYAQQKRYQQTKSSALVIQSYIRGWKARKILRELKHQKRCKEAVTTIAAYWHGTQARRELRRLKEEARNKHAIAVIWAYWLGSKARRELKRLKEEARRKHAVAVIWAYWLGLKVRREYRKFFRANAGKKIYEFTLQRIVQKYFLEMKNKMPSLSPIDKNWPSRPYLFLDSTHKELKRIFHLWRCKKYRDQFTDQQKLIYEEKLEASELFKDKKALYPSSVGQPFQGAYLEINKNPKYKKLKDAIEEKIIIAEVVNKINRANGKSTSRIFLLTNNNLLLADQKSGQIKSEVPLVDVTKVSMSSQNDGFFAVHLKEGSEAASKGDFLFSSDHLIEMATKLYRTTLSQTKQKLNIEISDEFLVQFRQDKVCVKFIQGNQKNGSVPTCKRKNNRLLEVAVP
Sequence of UniProt P07766 (P07766 whole entry, one chain of several): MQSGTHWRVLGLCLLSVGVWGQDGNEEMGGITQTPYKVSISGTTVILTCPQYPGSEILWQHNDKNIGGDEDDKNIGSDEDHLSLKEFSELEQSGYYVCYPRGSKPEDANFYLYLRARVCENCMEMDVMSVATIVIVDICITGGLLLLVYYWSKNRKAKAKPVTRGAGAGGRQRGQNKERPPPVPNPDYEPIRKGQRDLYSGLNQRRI
Sequence of UniProt Q9UPN7 (Q9UPN7 whole entry): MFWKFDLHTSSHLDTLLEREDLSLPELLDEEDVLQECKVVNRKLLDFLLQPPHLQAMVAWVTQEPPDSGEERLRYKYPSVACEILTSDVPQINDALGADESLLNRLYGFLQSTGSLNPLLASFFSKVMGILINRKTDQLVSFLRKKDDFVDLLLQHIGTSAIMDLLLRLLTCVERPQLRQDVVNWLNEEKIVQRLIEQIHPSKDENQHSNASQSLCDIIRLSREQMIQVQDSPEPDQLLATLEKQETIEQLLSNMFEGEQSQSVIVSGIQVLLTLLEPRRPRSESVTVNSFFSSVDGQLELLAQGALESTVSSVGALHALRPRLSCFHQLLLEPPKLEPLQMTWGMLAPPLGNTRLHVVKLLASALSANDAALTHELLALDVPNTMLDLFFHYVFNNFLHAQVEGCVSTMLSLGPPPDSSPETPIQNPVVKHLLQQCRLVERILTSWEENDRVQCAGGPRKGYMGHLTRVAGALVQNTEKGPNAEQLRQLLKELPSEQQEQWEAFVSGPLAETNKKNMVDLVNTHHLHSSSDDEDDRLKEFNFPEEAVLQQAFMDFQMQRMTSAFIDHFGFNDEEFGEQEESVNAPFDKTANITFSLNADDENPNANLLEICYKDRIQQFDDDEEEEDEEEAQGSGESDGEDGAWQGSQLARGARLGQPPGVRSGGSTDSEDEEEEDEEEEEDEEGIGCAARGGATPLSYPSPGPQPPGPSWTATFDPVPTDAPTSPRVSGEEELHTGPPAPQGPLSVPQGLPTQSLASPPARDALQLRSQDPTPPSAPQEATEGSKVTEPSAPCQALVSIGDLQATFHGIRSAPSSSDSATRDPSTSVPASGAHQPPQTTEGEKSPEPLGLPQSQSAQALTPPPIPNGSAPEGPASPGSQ
Sequence of UniProt Q9Y4I1 (Q9Y4I1 whole entry, one chain of several): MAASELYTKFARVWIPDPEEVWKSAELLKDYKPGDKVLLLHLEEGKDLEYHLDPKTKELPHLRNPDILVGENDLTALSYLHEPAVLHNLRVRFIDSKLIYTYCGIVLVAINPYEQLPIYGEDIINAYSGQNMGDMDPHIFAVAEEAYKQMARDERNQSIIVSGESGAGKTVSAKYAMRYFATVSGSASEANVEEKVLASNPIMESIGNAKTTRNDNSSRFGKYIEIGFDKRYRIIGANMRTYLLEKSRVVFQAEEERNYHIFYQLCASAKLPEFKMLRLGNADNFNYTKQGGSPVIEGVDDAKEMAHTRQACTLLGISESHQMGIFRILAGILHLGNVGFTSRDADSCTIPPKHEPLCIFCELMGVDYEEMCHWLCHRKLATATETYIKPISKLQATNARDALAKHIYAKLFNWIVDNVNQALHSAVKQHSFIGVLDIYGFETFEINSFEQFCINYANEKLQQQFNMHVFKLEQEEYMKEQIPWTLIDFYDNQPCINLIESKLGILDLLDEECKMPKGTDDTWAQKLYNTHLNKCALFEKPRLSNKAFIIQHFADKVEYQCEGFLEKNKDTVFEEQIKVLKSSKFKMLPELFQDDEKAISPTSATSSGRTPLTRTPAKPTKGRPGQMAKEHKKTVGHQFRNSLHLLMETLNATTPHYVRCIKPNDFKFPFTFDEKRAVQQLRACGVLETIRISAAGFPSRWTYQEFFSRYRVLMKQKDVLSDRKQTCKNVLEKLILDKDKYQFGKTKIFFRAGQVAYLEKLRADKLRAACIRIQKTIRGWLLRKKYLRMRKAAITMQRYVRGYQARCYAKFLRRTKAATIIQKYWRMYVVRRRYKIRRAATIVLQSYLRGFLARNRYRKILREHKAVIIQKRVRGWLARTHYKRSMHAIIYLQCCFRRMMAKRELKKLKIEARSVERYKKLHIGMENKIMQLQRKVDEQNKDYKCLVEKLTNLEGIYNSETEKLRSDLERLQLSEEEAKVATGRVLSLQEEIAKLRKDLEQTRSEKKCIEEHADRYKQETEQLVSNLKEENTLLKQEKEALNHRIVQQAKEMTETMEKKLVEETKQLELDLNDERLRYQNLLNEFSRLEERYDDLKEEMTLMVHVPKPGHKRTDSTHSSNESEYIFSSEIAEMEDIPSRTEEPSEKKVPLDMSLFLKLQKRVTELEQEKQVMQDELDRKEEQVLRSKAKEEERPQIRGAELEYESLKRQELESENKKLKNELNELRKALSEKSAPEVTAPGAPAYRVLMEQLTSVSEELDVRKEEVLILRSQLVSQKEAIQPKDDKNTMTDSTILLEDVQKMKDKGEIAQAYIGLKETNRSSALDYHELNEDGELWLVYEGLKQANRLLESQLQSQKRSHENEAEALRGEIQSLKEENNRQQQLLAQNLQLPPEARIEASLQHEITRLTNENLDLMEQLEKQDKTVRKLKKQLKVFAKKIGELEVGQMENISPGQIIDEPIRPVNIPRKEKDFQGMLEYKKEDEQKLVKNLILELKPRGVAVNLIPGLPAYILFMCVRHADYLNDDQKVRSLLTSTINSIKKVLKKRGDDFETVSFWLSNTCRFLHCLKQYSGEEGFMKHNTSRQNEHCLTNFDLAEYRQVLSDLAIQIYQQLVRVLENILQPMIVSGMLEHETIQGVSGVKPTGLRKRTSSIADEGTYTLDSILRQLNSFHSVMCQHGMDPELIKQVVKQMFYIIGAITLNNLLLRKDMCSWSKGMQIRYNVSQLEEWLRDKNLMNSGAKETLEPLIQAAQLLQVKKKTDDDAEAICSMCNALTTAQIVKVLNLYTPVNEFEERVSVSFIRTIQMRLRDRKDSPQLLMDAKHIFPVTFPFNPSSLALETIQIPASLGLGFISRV
Sequence of UniProt Q9Y375 (Q9Y375 whole entry, one chain of several): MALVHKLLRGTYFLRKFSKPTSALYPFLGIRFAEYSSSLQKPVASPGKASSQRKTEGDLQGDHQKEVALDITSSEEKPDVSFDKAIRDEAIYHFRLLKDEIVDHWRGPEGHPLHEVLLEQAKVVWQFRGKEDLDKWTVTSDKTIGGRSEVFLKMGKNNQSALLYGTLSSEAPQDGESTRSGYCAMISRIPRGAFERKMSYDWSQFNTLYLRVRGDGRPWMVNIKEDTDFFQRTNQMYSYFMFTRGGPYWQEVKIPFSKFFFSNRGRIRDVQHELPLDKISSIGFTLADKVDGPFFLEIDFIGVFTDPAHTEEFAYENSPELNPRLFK

Target	NP40-soluble protein abundance ([1]; concentration: 1mM)	NP40-soluble protein abundance ([1]; concentration: 2mM)	NP40-soluble protein abundance ([1]; concentration: 4mM)	NP40-soluble protein abundance ([1]; concentration: 6mM)	NP40-soluble protein abundance ([1]; concentration: 8mM)	NP40-soluble protein abundance ([1]; concentration: 10mM)	NP40-soluble protein abundance ([2]; concentration: 0.1mM)	NP40-soluble protein abundance ([2]; concentration: 0.5mM)	NP40-soluble protein abundance ([2]; concentration: 1mM)	NP40-soluble protein abundance ([2]; concentration: 2mM)	NP40-soluble protein abundance ([2]; concentration: 4mM)	NP40-soluble protein abundance ([2]; concentration: 6mM)	NP40-soluble protein abundance ([2]; concentration: 8mM)	NP40-soluble protein abundance ([2]; concentration: 10mM)
UniProt Q9UPN7	0.945 ± 0.014	0.941 ± 0.046	0.941 ± 0.029	0.917 ± 0.041	0.924 ± 0.018	0.93 ± 0.037	–	–	–	–	–	–	–	–
A6NFX8|Q9UKK9 (UniProt Q9UKK9)	–	–	–	–	–	–	1.05 ± 0.036	1.04 ± 0.07	0.987 ± 0.036	0.994 ± 0.079	0.968 ± 0.046	0.942 ± 0.052	0.93 ± 0.018	0.93 ± 0.01
SMCHD1 (UniProt A6NHR9)	–	–	–	–	–	–	1.05 ± 0.04	1.06 ± 0.055	0.999 ± 0.029	1.03 ± 0.07	1.04 ± 0.056	1.04 ± 0.043	1.02 ± 0.051	1.01 ± 0.098
E9PSH8|P07766 (UniProt P07766)	–	–	–	–	–	–	0.955 ± 0.049	0.991 ± 0.076	0.986 ± 0.071	0.958 ± 0.085	0.962 ± 0.082	0.96 ± 0.082	0.978 ± 0.068	0.983 ± 0.11
E9PDF6|O43795|O43795-2 (UniProt O43795)	–	–	–	–	–	–	1.44 ± 0.25	2.35 ± 0.38	2.32 ± 0.37	2.41 ± 0.43	2.4 ± 0.41	2.37 ± 0.38	2.33 ± 0.3	2.21 ± 0.26
E9PEN0|Q8WYH8|Q8WYH8-2 (UniProt Q8WYH8)	–	–	–	–	–	–	1.1 ± 0.098	1.07 ± 0.16	1.26 ± 0.41	1.19 ± 0.26	1.33 ± 0.3	1.5 ± 0.35	1.48 ± 0.39	2 ± 0.59
B1AMW1|P19256|P19256-2|P19256-3 (UniProt P19256)	–	–	–	–	–	–	0.879 ± 0.05	0.937 ± 0.095	0.973 ± 0.11	0.915 ± 0.064	0.979 ± 0.038	1.03 ± 0.088	0.952 ± 0.036	0.958 ± 0.047
H0YL22|Q9Y375 (UniProt Q9Y375)	–	–	–	–	–	–	0.979 ± 0.059	1.05 ± 0.082	0.936 ± 0.088	0.969 ± 0.071	0.922 ± 0.036	0.924 ± 0.065	0.921 ± 0.071	0.943 ± 0.059
E7EPN9|Q9Y520|Q9Y520-4|Q9Y520-5|Q9Y520-7 (UniProt Q9Y520)	–	–	–	–	–	–	1.01 ± 0.02	1.01 ± 0.054	1.1 ± 0.063	1.14 ± 0.073	1.24 ± 0.057	1.36 ± 0.075	1.53 ± 0.14	1.7 ± 0.2
C9J5X1|P08069 (UniProt P08069)	–	–	–	–	–	–	1.04 ± 0.13	1.04 ± 0.13	1.15 ± 0.11	0.987 ± 0.07	1 ± 0.086	1.05 ± 0.1	1.07 ± 0.14	1.04 ± 0.2
B3KS98|O15372 (UniProt O15372)	–	–	–	–	–	–	0.992 ± 0.07	1.01 ± 0.088	1.03 ± 0.075	1.08 ± 0.15	1.27 ± 0.25	1.42 ± 0.28	1.6 ± 0.34	1.8 ± 0.36
D6R938|E9PBG7|E9PF82|Q13557|Q13557-10|Q13557-11|Q13557-12|Q13557-3|Q13557-4|Q13557-5|Q13557-6|Q13557-8|Q13557-9 (UniProt Q13557)	–	–	–	–	–	–	1 ± 0.11	1.04 ± 0.14	1.07 ± 0.14	1.08 ± 0.15	1.1 ± 0.1	1.13 ± 0.1	1.09 ± 0.17	1.14 ± 0.14
H3BMU3|O60268|O60268-3 (UniProt O60268)	–	–	–	–	–	–	0.928 ± 0.032	0.988 ± 0.17	1.01 ± 0.18	0.95 ± 0.15	0.961 ± 0.14	0.918 ± 0.2	0.919 ± 0.067	0.998 ± 0.096
A0A0A0MRR7|P09234 (UniProt P09234)	–	–	–	–	–	–	1.06 ± 0.017	1.19 ± 0.068	1.25 ± 0.068	1.36 ± 0.052	1.33 ± 0.11	1.56 ± 0.097	1.71 ± 0.2	1.82 ± 0.24
F8W8G5|P10242|P10242-10|P10242-11|P10242-2|P10242-4|P10242-7|P10242-8|P10242-9 (UniProt P10242)	–	–	–	–	–	–	1.02 ± 0.063	1.04 ± 0.077	1.08 ± 0.073	1.08 ± 0.086	1.12 ± 0.037	1.12 ± 0.1	1.15 ± 0.044	1.13 ± 0.051
E9PF32|H0YAY3|A2RUS2|A2RUS2-2 (UniProt A2RUS2)	–	–	–	–	–	–	1.1 ± 0.17	1.13 ± 0.069	1.05 ± 0.038	1.1 ± 0.19	1.1 ± 0.12	1.1 ± 0.011	1 ± 0.14	1.01 ± 0.11
C9JRJ5|Q9UGP4 (UniProt Q9UGP4)	–	–	–	–	–	–	1.01 ± 0.054	1 ± 0.021	1 ± 0.043	0.955 ± 0.025	0.963 ± 0.031	0.962 ± 0.021	1.01 ± 0.038	0.965 ± 0.034
E7EW84|Q8TAG9 (UniProt Q8TAG9)	–	–	–	–	–	–	0.9794 ± 0.0039	0.996 ± 0.039	0.959 ± 0.064	1.08 ± 0.082	1.01 ± 0.12	0.897 ± 0.022	0.882 ± 0.025	0.966 ± 0.18
F8W0Q9|Q8NEY8-2|Q8NEY8-8|Q8NEY8-9|Q8NEY8-3|Q8NEY8 (UniProt Q8NEY8)	–	–	–	–	–	–	1.01 ± 0.022	1.08 ± 0.019	1.19 ± 0.058	1.28 ± 0.096	1.41 ± 0.18	1.45 ± 0.2	1.63 ± 0.22	1.77 ± 0.42
C9JWC4|Q8NCD3|Q8NCD3-2|Q8NCD3-3 (UniProt Q8NCD3)	–	–	–	–	–	–	1.07 ± 0.053	1.12 ± 0.041	1.15 ± 0.069	1.18 ± 0.025	1.19 ± 0.15	1.18 ± 0.067	1.2 ± 0.055	1.13 ± 0.081
H0UI80|Q8IXH7|Q8IXH7-4|X6RLT1 (UniProt X6RLT1+Q8IXH7+H0UI80)	–	–	–	–	–	–	1.01 ± 0.017	0.973 ± 0.038	0.965 ± 0.024	0.968 ± 0.012	0.981 ± 0.011	0.978 ± 0.01	0.97 ± 0.039	0.95 ± 0.0096
C9IY68|C9J384|Q9BQ75|Q9BQ75-2 (UniProt Q9BQ75)	–	–	–	–	–	–	0.945 ± 0.058	1.03 ± 0.083	1.06 ± 0.071	1.1 ± 0.058	1.17 ± 0.069	1.22 ± 0.094	1.23 ± 0.12	1.31 ± 0.04
A9IYQ1|Q9NTI5|Q9NTI5-2 (UniProt Q9NTI5)	–	–	–	–	–	–	1.01 ± 0.015	1.03 ± 0.024	1.01 ± 0.015	0.995 ± 0.036	1.01 ± 0.035	1.01 ± 0.052	1.02 ± 0.08	0.992 ± 0.041
G3V394|Q9Y4I1-3 (UniProt Q9Y4I1)	–	–	–	–	–	–	1.28 ± 0.16	2.15 ± 0.36	2.39 ± 0.25	2.51 ± 0.3	2.65 ± 0.31	2.59 ± 0.39	2.5 ± 0.4	2.51 ± 0.36
A0A0A0MR85|Q03013 (UniProt Q03013)	–	–	–	–	–	–	1.08 ± 0.068	1.07 ± 0.067	1.04 ± 0.078	1.03 ± 0.14	0.929 ± 0.058	0.985 ± 0.071	1 ± 0.11	0.989 ± 0.14
